Assay outcomes from PubChem BioAssay.
Compounds with a hit are over-represented: about 19% of the library has one in this group of screens.
IL-1B inflam inh: blocks inflammasome-driven IL-1 beta release; THP-1 LPS/ATP IL-1B secretion, AlphaLISA, 16 h; active compounds read low; activity change, % at 57.5 µM; 360,000 tested, 4.7% active; AID 743279; in the data active = activity change below about -50%; inconclusive = mostly about -30% to -49%
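THP-1 cells pretreated 1 hr with compounds (up to 57.5 uM final), then stimulated with LPS (250 ng/mL final) plus ATP (1.25 mM final); secreted IL-1B measured by AlphaLISA after 16 hr, decreased signal indicating inhibition.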
HT1080NT lethal: kills 2HG-producing HT-1080-NT fibrosarcoma cells; HT-1080-NT fibrosarcoma viability, CellTiter-Glo ATP luminescence, 48 h; Potency, µM (doses to about 46.1 µM), for inactives: top-dose activity, negative = less viability, hits mostly cytotoxic; 360,000 tested, 1.6% active;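 also: NT is the 2HG producing partner of a matched IDH1 knockdown line; potency is read from the fitted curve at half-maximal effect; 0% = DMSO-treated cells and -100% = media-only wells without cells; nearly all actives have a fitted effect of over 55% in size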
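Toxicity toward the 2HG-producing NT line was scored as %Activity, normalised to DMSO and no-cell wells, from CellTiter-Glo luminescence after 48 hours' treatment.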
TDP1 cell CPT: DT40-hTDP1 cell growth loss with CPT; Potency, µM (top dose mostly 46.2 µM), without a hit: at the top dose activity change, negative = growth inhibition, most hits filed as inhibitors; AID 686979; chicken DT40 Tdp1-/-;hTDP1 cells + 20 nM CPT, ATP luminescence, 48 h; 420,000 tested, 12% active; also: potency is read from the fitted curve at half-maximal effect; nearly all actives have a fitted effect of over 55% in size
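Chicken DT40 Tdp1-/- cells stably complemented with human TDP1 were seeded at 400 cells/well in medium containing 20 nM camptothecin, exposed to pin-transferred compounds, and grown at 37 °C for at least 48 hr. Viability was read as ATP luminescence.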
ELG1 DNA repair: inhibitors of ELG1-dependent DNA repair in HEK293T cells | HEK293T ELG1-luciferase reporter, luminescence, 16 h; DNA damage induced by 5-fluorouridine | Potency, µM (doses to about 46.1 µM), for the others: at the top dose activity change, negative = inhibition, usual class: inhibitors | 330,000 tested, 2.3% active; also: potency is read from the fitted curve at half-maximal effect; nearly all actives have a fitted effect of over 55% in size
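In this reporter screen, reduction of luminescence relative to DMSO vehicle indicated activity. Compounds and 5-fluorouridine were added together to 2,000 cells per well, incubated for 16 hr at 37 °C, then developed with ONE-Glo.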
TDP1 cell noCPT: qHTS for Inhibitors of human tyrosyl-DNA phosphodiesterase 1 (TDP1): qHTS in cells in absence of CPT | DT40 Tdp1-/- hTDP1 cells, no CPT, ATP luminescence, 48 h | Potency, µM (titrated, usually from 46.2 µM), inactives show at the top dose activity change, negative = growth inhibition, most hits filed as inhibitors | 420,000 tested, 15% active | AID 686978, 2013; also: potency is read from the fitted curve at half-maximal effect; nearly all actives have a fitted effect of over 55% in size
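DT40 Tdp1-/-;hTDP1 cells, no CPT (DMSO vehicle only), 400 cells/well; compounds pin-transferred; ≥48 hr, 37 °C; CellTiter-Glo 30 min RT dark, luminescence read.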
HT1080 IDH1KD tx: HT-1080 IDH1 knockdown cell toxicity (counter line). Potency, µM (titrated, usually from 46.1 µM), without a hit: top-dose activity, negative = toxicity, hits mostly cytotoxic. 360,000 tested, 2% active. HT-1080 IDH1 knockdown viability, ATP luminescence, 48 h. AID 686971;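 also: potency is read from the fitted curve at half-maximal effect; 0% = DMSO wells and -100% = cell-free medium wells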
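After a 2 h attachment period, IDH1KD HT-1080 cells took pin-transferred compound for 48 h at 37 °C; ATP-based luminescence after 10 min room-temperature reagent incubation reported viability.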
* hit, by the source's call; ? = inconclusive; / = not tested or not shown; [ ] = another dose, or the depositor's remark. Unless noted, calls follow the shape of the dose curve; as a rule, active = well fitted curve in the direction sought with a large enough effect; inconclusive = small, poorly fitted or top-dose-only effect, or another doubt; inactive = no such curve, though single readings can be large; an effect the other way counts as inactive or inconclusive. Unless noted, % is scaled to controls: 0 for no effect and ±100 for the full control effect.

SMILES | IL-1B inflam inh | HT1080NT lethal | TDP1 cell CPT | ELG1 DNA repair | TDP1 cell noCPT | HT1080 IDH1KD tx
C=CCOc1ccccc1CN1CCC(Oc2ccc(C(=O)N3CCCCC3)cc2)CC1 | 0 | -3% | ? | -2% | 21µM* | -4%
Cc1nc(-c2ccc(Cl)cc2)sc1CCNC(=O)c1ccc(C(F)(F)F)cc1 | / | / | 8.2µM* | / | 12µM* | /
O=C(CSc1nc2ccccc2o1)Nc1nc2c(s1)CCCC2 | -10 | ? | ? | / | 15µM* | ?
CC1=C(c2ccc(C)cc2)S(=O)(=O)N(Cc2ccc(C(=O)Nc3ccccc3C)cc2)C1=O | / | / | 7.3µM* | / | 8.2µM* | /
CCOC(=O)/C=C/c1ccc2c(c1)S(=O)(=O)N(Cc1ccc(OC)cc1)[C@H]2CC(=O)OCC | -15 | 2% | 21µM* | / | 13µM* | -4%
CC(=O)c1cccc(NC(=O)CCCN2C(=O)COc3ccc(C)cc32)c1 | / | / | 18µM* | / | ? | /
Cc1cc2c(cc1C)NC(C)CC(=O)N2 (stereo not drawn) | -1 | 13% | -3% | / | -12% | 8%
C=CCOc1c(CNC2CCCC2)cc(Cl)cc1OC | -72* | -13% | ? | -1% | ? | -30%
O=C(O)c1ccccc1C(=O)Nn1cnnc1 | -3 | 3% | -2% | -2% | 10% | 12%
CN(c1ccccc1)S(=O)(=O)c1cccc(NC(=O)C2=NN(c3ccccc3)C(=O)CC2)c1 | 25 | -13% | ? | 7.3µM* | 13µM* | -16%
COc1cccc(NC(=O)c2cn(C3CCCCC3)c(=O)c3c2c2ccccc2n3C)c1 | / | / | -24% | / | ? | /
C/C(=N/NC(=O)c1ccc2c(c1)OCO2)c1cccc([N+](=O)[O-])c1 | 5 | 10% | -9% | ? | 2% | 15%
Cc1cccc(-c2noc(-c3cccnc3NCc3ccccc3Cl)n2)c1 | / | / | -15% | / | 0% | /
Nc1cc(C(=O)O)ccc1N1CCCCC1 | 18 | 18% | 0% | ? | -4% | 15%
O=C(N/N=C/c1ccc([N+](=O)[O-])cc1)c1cc(C2CC2)nc2ccccc12 | 74 | 26µM* | 9.2µM* | ? | 7.3µM* | 23µM*
CCC1([N+](=O)[O-])COC(C=Cc2ccccc2)OC1 (stereo not drawn) | -19 | -1% | ? | / | -22% | 0%
Cc1ccc(C(O)c2ncc(-c3ccc(Cl)cc3)[nH]2)c(C)c1 (stereo not drawn) | 8 | ? | ? | / | 16µM* | ?
Cc1ccc(/C=C/C(=O)Nc2cccc(S(=O)(=O)N3CCOCC3)c2)o1 | 8 | -20% | 23µM* | -6% | ? | -3%
COc1ccc(-n2c(SCC(=O)Nc3nccs3)nnc2-c2ccc(Cl)cc2)cc1 | -12 | 17% | -25% | / | 4% | 27%
CC1=NOC(=O)/C1=C/c1ccc(O)cc1 | -4 | 8% | ? | ? | ? | 3%
CCOc1cc(/C=N/NC(=O)c2ccc(CN3CCOCC3)cc2)ccc1OCc1ccccc1 | 42 | 0% | ? | 18µM* | 18µM* | -1%
COC(=O)COc1ccc(C(C2C(=O)CC(C)(C)CC2=O)C2C(=O)CC(C)(C)CC2=O)cc1 | 10 | 0% | -4% | 13% | 13% | 3%
O=C(Nc1ccc(Oc2ccccc2)nc1)C1CCN(Cc2ccccc2)CC1 | ? | ? | ? | -12% | -28% | -29%
